Assay outcomes as filed in PubChem BioAssay.
Only some compounds are listed: those with a hit (about 10% of all), similar ones and a draw of the others.
Lamin A splicing – changes lamin A minigene splicing in HeLa cells; HeLa LMNA splicing GFP/RFP minigene ratio, 48 h; Potency, µM (titrated, usually from 46.1 µM), hits mostly inhibitors; 200,000 tested, 0.01% active; active = well fitted inhibition curve with a large enough effect in the signal ratio, with a control signal flat, not every such curve was filed as active; inconclusive = small, poorly fitted or top-dose-only effect, or effect the other way, or a change in a side signal; the % refers to the signal ratio
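S3 HeLa cells stably expressing lamin A-EGFP splicing minigene plus DsRed2, 600 cells/well, 48 h compound exposure at 37C. Laser-scanning cytometry; analysed as GFP (500-530 nm)/RFP (575-640 nm) total intensity ratio; 0.5% DMSO vehicle.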
HPGD block – inhibitors of human 15-hydroxyprostaglandin dehydrogenase (HPGD); P15428; purified HPGD, NADH fluorescence kinetic, PGE2 substrate; Potency, µM, most hits filed as inhibitors; 150,000 tested, 4.3% active; AID 894
Target sequence (P15428 whole entry, looked up): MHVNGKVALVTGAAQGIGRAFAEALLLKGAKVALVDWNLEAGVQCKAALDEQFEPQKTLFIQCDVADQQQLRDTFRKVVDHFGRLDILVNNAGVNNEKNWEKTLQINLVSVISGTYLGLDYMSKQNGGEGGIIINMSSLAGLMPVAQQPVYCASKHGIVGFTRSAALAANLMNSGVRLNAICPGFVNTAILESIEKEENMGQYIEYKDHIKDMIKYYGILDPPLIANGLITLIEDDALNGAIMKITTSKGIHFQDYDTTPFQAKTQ
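20 nM HPGD preincubated 15 min at room temperature with compound in 50 mM Tris-HCl pH 8, 0.01% Tween 20. Started with 1 mM NAD+ and 30 uM prostaglandin E2; NADH fluorescence (360/450 nm) read 5 times over 30-s intervals, last minus first.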
PNC assembly inh – blocks assembly of the perinucleolar compartment; 140,000 tested, 3.1% active; PC3M PTB-GFP, PNC prevalence imaging, 16 h; stronger effect = lower value; activity change (PNC), negative = inhibition, % at 10 µM;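 active = readout at or below -70, meaning at least 70% loss of cells showing the perinucleolar compartment, a nuclear body marking cancer cells; inconclusive = readout between -30 and a set limit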
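PC3M cells stably expressing PTB-GFP, 750–1000 cells/well, treated 16 h at 37 °C with compound (23 nl of library stock), in duplicate. After paraformaldehyde fixation and Hoechst stain, imaged at 20x; PNC prevalence scored by image analysis.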
ALDH1A1 inh – ALDH1A1 (human) enzyme inhibition; Potency, µM (highest dose often 75.3 µM), actives largely listed as inhibitors; Purified ALDH1A1, NADH fluorescence, propionaldehyde substrate; P00352; 220,000 tested, 7.3% active; AID 1030
KinaseGlo FLuc – counter-screen: inhibitors of Kinase-Glo firefly luciferase | AID 1379 | Q27757 | Kinase-Glo luciferase, ATP luminescence, 8 min | Potency, µM (doses to about 38.3 µM), usual class: inhibitors | 200,000 tested, 0.28% active; active = well fitted inhibition curve with a large enough effect; inconclusive = small, poorly fitted or top-dose-only effect; also: nearly all actives have a fitted effect of over 60% in size
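Substrate mix (final 50 mM imidazole pH 7.2, 50 mM KCl, 7 mM MgCl2, 10 uM ATP, 0.01% Tween 20, 0.05% BSA) plus pin-tool compound, then Kinase-Glo detection mix; 8 min ambient, luminescence read.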
IMPase inh – IMPase inhibition in cells; AID 901; inhibition (IP1 accumulation), % at 46.1 µM; CHO-M1 cells, IP1 accumulation, HTRF TR-FRET ratio; P97697; 120,000 tested, under 10 active; active = well fitted curve in the direction sought with a large enough effect in the signal ratio, not every such curve was filed as active; inconclusive = small, poorly fitted or top-dose-only effect, or a change in a side signal; inactive = no such curve, though single readings can be large or run the other way; the % refers to the signal ratio;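 also: cells stimulated with carbachol in lithium chloride buffer; higher means more IMPase inhibition seen as more IP1 and lower FRET ratio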
Target sequence (P97697 whole entry, looked up): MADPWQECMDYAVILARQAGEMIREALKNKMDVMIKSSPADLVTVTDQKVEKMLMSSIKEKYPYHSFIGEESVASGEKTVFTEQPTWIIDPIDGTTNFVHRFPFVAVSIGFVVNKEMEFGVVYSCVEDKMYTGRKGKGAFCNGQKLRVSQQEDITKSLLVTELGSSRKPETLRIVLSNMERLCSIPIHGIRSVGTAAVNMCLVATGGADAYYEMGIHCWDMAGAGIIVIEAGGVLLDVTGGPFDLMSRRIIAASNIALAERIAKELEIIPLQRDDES
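Carbachol-driven Gq signalling in CHO-M1 cells (2000/well) generates IP1. Compounds that block IMPase raise IP1 and so reduce the FRET signal from Eu-anti-IP1 and d2-IP1 after a 10 min room-temperature lysis.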
A number is an active result; 0 = inactive; ? = inconclusive; - = no result shown; ! = not active in a repeat; [ ] = dose if it differs, or a comment. Unless noted, calls follow the shape of the dose curve; as a rule, active = well fitted inhibition curve with a large enough effect (not every such curve was filed as active); inconclusive = small, poorly fitted or top-dose-only effect, or another doubt; inactive = no such curve, though single readings can be large or run the other way.

SMILES	Lamin A splicing	HPGD block	PNC assembly inh	ALDH1A1 inh	KinaseGlo FLuc	IMPase inh
Cc1ccc(N(CC(C)C)S(=O)(=O)c2nnc(NC(=O)c3cccs3)s2)cc1	0	-	-	-	-	-
CCCN1C[C@@H](CSC)C[C@H]2c3cccc4[nH]cc(c34)C[C@@H]21	-	-	-	-	-	0
O=C(CCCCC(=O)N1CCN(c2ccccc2)CC1)N1CCN(c2ccccc2)CC1	?	0	0	0	0	0
C=C(C)CSc1nc2sc3c(c2c(=O)n1CCCC)CCCC3	-	-	-	-	-	0
CCn1c(O)c(C=Nc2ccccc2)oc1=S	0	15.8µM	-93.7	20µM	0	0
Cc1cc(C)n(C(C)CC(=O)Nc2cccc(C#N)c2)n1 (stereo not given)	0	-	-	-	-	-
COC(=O)c1ccc(C(NC(=O)OCc2ccccc2)/C(F)=C/[C@@H](C)C(=O)NCc2ccc(-c3ccccc3)cc2)cc1 (stereo not given in full)	?	0	0	0	0	-
Cc1cccn2c(=O)c(/C=N/O)c(N3CCCCC3)nc12	0	2µM	0	?	0	0
CCOCC(=O)Nc1cccc(OC)c1	0	?	-88.5	?	0	0
COC(=O)c1ccc(NC(=O)CSc2ccccc2)cc1	0	0	0	0	0	-
CCOC(=O)C1CCN(S(=O)(=O)c2cc3c4c(c2)CC(=O)N4CCC3)CC1	0	-	-	-	-	-
Cc1cc([N+](=O)[O-])cc2c1NCC1CC=CC21 (stereo not given)	0	0	?	?	0	-
COC(=O)c1sc(NC(=O)c2cc3nc(-c4ccc(Br)cc4)cc(C(F)(F)F)n3n2)c(C(=O)OC)c1C	0	-	-	-	-	-
COc1ccc(/C=N/NC(=O)CCn2cnc(-c3ccccc3)c2-c2ccccc2)cc1OC	?	0	?	28µM	0	-
Cc1ccc(-c2cc(C(=O)N3CCOCC3)c3ccccc3n2)cc1	0	?	-98	?	0	0[1.84 µM]
CCOC(=O)/C(C#N)=C/c1cc(C)n(-c2ccccc2)c1C	0	0	0	11µM	0	0
O=C(Cn1cnc2ccccc21)OCC(=O)N1CCCc2ccccc21	0	0	0	14µM	0	0
N#CCCn1cc(C(N)=O)c(-c2cccs2)n1	-	-	-	0	0	-
CC(=O)Nc1cccc(-c2nnc(SCC(=O)n3c4c(c5ccccc53)CCCC4)n2C)c1	0	0	0	22.4µM	0	0
CCCOc1ccc(C(=O)N(Cc2ccccc2Cl)C2CCS(=O)(=O)C2)cc1 (stereo not given)	-	-	-	-	-	0
O=C1CCC2S/C(=C/Nc3ccc(C(F)(F)F)cc3)C(=O)N12 (stereo not given)	0	-	-	13µM	0	-
COC(=O)c1ccc(N)c(N=CC2=C(O)CC(C)(C)CC2=O)c1	0	0	-109	20µM	0	-
CCCCC(=O)NC(=S)Nc1nnn(CCC)n1	?	-	-	0.5µM	0	-
O=C1c2cccc3c(O)ccc(c23)C(=O)N1Cc1ccccc1	?	0	-90.3	0	0	0
COc1ccc(C)cc1NC(=O)Cn1cc(S(=O)(=O)N2CCC(C)CC2)c2ccccc2c1=O	-	-	-	-	-	0
O=C(/C=C/c1ccco1)NC(=S)Nc1ccccc1N1CCOCC1	0	0	-109	?	0	0
O=C(NC1CCCCC1)c1ccc(S(=O)(=O)c2ccccc2Cl)c([N+](=O)[O-])c1	?	0	0	0	0	-
O=C(CSc1nnc(CNc2ccccc2)o1)N1CCc2ccccc21	0	0	?	16µM	0	0
COc1ccc2nc(NC(=O)c3cccc(OCc4c(C)noc4C)c3)sc2c1	?	?	-90.6	?	0	0
COc1cc(/C=N/n2c(-c3cc(C)[nH]n3)n[nH]c2=S)cc(OC)c1OC	-	-	-	0	-	-
